The values that follow come from PubChem BioAssay (NCATS).

Test [1] in a line: qHTS of Trypanosoma Brucei Inhibitors: LOPAC Validation (AID 624147). Also: 0% is about no effect. In outline: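 Assay buffer: 50 mM TEA pH 7.2, 100 mM KCl, 10 mM MgCl2, 0.05% BSA, 0.01% Tween-20. Pyruvate kinase from T. brucei plus substrate met compound, then ADP (130 uM final). Luminescence was read post 45 min RT.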
(Quantitative high-throughput screening tests each substance at several concentrations.)

Test [2] deals with Glucagon-like peptide 1 receptor (Homo sapiens) (UniProt P43220). The experiment in a line: qHTS of GLP-1 Receptor Agonists: LOPAC Validation (AID 624148).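 Also: 0% is about no effect; higher luminescence signal means agonism.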 In outline:
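HEK293 cells stably co-expressing a cAMP-responsive luciferase reporter and a hypersensitive GLP-1R were plated 12 h at 37 °C and exposed to compounds for 4-6 hr at 37 °C, 5% CO2. Luminescence was read 12 min after adding detection reagent.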

Test [3] can be described thus: qHTS of Nrf2 Activators: LOPAC Validation (AID 624149). Also: 0% is about no effect. In outline:
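Luciferase signal from ARE activation, read with Steady-Glo after 30 min at room temperature. Compounds were pin-transferred onto AREc32_Fluc cells (1000/well, OPTI-MEM/5% FBS, seeded overnight) and left 24 hr at 37 deg C.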

In test [4] the target is Glutaminase kidney isoform, mitochondrial (Homo sapiens) (UniProt O94925). The experiment in a line: qHTS for Inhibitors of Glutaminase (GLS): LOPAC Validation (AID 624146). Also: nearly all actives have a fitted effect of over 60% in size. Also: potency is read from the fitted curve at half-maximal effect. A digest of the protocol:
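Compounds were pin-transferred onto hKGA, after which L-glutamine (1 mM solution) and a detection mix of glutamate oxidase, HRP and Amplex Red were added. Initial and 30 min RT fluorescence reads were collected.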

Test [5] is described as follows: qHTS Assay for Identification of Small Molecule Agonists for NFkB Signaling Pathway. (AID 624478).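 Also: compounds tested together with TNF alpha at its EC50 of 10 pM; 0% is about no effect.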 In outline: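 Compounds were added with 10 pM TNF alpha (EC50 level) to ME-180 NFkB-bla cells in low-serum Opti-MEM and incubated 5 hrs at 37 C. Beta-lactamase FRET read-out used 405 nm excitation and 460 and 530 nm emission.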
Test [6] can be described thus: qHTS Assay for Identification of Small Molecule Antagonists for NFkB Signaling Pathway. (AID 624479; calls by dose curve;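 also: pathway stimulated with TNF alpha; potency is read from the fitted curve at half-maximal effect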). The note with it: NFkB pathway reporter cell assay, antagonist mode.
Test [7] in a line: Cell Proliferation Assay against the TMD8 Cell Line (AID 651645).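 Also: cells exposed to compound for 48 h before reading.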 The note with it: TMD8 DLBCL cell line proliferation/viability; at 46.1 µM (top of the series). The text has this:
One class of targeted therapeutics showing early clinical success in killing of ABC DLBCL lines are small molecule inhibitors of the Bruton tyrosine kinase (BTK) 11.
Prior to any combination assays, using an NCATS developed oncology compound library called the Mechanism of Interrogation Plate (MIPE), two well studied ABC DLBCL lines (TMD8 and HBL1) were screened using a cell viability assay (CellTiterGlo) and a 12-point titration series for each single agent. These initial experiments offered insight into the concentration range that offered the best coverage of activity and non-activity to assure relevant data is generated. […]
A total of 500 log growing TMD8 cells are seeded per well in 5 uL of a RPMI with glutamine (or Glutamax), without phenol red plus 5% FBS and 1X Pen/Strep into 1536 -solid white high base tissue culture treated Greiner One Bio Plates (789173-F) using a multidrop combi dispenser and a small sterile cassette. […] The plates are then spun at 1000 rpms to remove bubbles and incubated for 15 minutes at room temperature before read on a ViewLux using a luminescent filter with a 10 second exposure. The relative luciferase units are used to calculated percent activity using DMSO as 100% and Bortezomib as 0%.

Test [8] in a line: Cell Proliferation Assay against the HBL1 Cell Line (AID 651646).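 Also: cells exposed to compound for 48 h before reading.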 The note with it: HBL1 DLBCL cells; at 46.1 µM (top of the series). In outline: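 After a 48 h incubation of 500 HBL1 cells/well in phenol red-free RPMI plus 5% FBS, relative luciferase units from CellTiter-Glo gave percent activity against DMSO and 9.2 uM bortezomib (final) controls.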
Test [9] in a line: Cell Proliferation Assay against the TMD8 Cell Line (Caspase readout at 16 hrs) (AID 651712). Also: potency is read from the fitted curve at half-maximal effect. The note with it: TMD8 lymphoma cells, caspase activation luminescence. In outline: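 16 h, 37 °C, TMD8 (500 cells/well), RPMI/5% FBS no phenol red; Caspase-Glo 3/7, 15 min RT, luminescence; %act: DMSO 0, bortezomib 9.2 uM final 100.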
Test [10] in a line: HTS Assay for Allosteric Antagonists of the Human D2 Dopamine Receptor: Hit Validation in HTRF (AID 624455).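 Also: stable D1 dopamine receptor cell line scored for blocking the D1 response; % is scaled to controls: 0 for no effect and ±100 for the full control effect.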 In outline: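 Inhibition of the D1-mediated response was measured by HTRF. Cells used were a line stably expressing the D1 dopamine receptor.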
(In general: TR-FRET usually uses a lanthanide donor and a delayed reading to cut background.)

Results filed as inconclusive are left out. The source made the active and inactive calls. Unless noted, calls follow the shape of the dose curve; as a rule, active = well fitted curve in the direction sought with a large enough effect; inconclusive = small, poorly fitted or top-dose-only effect, or another doubt; inactive = no such curve, though single readings can be large; an effect the other way counts as inactive or inconclusive.

Glucagon-like peptide 1 receptor (Homo sapiens), sequence (P43220 whole entry, looked up): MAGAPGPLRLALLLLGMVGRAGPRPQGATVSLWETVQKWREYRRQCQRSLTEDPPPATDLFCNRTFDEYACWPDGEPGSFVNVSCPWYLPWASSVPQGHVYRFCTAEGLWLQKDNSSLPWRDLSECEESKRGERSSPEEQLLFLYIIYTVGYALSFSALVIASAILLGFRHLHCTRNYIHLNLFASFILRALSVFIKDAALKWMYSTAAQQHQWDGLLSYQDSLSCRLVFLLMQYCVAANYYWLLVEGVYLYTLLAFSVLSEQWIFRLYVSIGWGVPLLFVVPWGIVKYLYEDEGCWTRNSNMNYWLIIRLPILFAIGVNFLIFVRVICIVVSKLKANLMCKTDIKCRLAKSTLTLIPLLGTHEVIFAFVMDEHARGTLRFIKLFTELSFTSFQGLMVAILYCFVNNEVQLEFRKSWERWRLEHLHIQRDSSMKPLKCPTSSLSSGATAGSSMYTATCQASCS
Glutaminase kidney isoform, mitochondrial (Homo sapiens), sequence (O94925 whole entry, looked up, canonical isoform): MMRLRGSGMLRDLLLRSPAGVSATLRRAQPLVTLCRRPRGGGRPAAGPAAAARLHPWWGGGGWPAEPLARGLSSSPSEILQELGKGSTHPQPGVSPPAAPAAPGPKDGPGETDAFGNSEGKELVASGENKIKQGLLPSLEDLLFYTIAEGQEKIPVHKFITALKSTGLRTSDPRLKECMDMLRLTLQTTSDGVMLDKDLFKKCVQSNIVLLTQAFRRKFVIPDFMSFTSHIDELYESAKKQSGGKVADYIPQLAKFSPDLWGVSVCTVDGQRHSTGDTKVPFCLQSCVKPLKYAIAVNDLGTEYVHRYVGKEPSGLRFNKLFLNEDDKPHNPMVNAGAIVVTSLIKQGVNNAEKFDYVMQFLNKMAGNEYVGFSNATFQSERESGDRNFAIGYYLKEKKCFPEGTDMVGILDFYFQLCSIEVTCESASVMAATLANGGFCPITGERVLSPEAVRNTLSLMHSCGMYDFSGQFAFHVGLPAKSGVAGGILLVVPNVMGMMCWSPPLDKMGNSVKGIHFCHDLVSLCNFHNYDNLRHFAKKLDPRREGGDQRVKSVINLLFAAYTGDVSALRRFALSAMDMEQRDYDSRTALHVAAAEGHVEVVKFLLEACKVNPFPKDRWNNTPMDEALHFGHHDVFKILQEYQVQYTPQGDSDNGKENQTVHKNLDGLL

With `CN1CCN(C2=Nc3ccccc3Oc3ccc(Cl)cc32)CC1`, the compound was called inactive in test [1], in test [2] and in [3].

`Nc1ncn([C@@H]2O[C@H](CO)[C@@H](O)[C@H]2O)c(=O)n1`: the Potency entry in test [4] is “inactive”. Further, the result in test [1], in test [2], in [3] and in test [5] was inactive. In addition, the Potency in [6] was 16.8 µM (active); in [9], 14.8 µM (active). Also, in test [7], the viability (% of control) stood at 6.56%. Moreover, in test [8], the viability, percent of control is 22.1%.

As to `CN(C)[C@@H]1C(=O)C(C(N)=O)=C(O)[C@@]2(O)C(=O)C3=C(O)c4c(O)ccc(Cl)c4[C@@H](O)[C@H]3C[C@@H]12`, the compound was classed as inactive in [1], in test [2] and in test [3].

`Cc1nc2sccn2c(=O)c1CCN1CCC(=C(c2ccc(F)cc2)c2ccc(F)cc2)CC1`: the Potency entry in test [4] and in [10] was “inactive” in each case. Besides, the outcome in test [1], in [2] and in [3] was inactive.

Regarding `CCCCNC(=O)NS(=O)(=O)c1ccc(C)cc1`, the Potency result in test [4] and in test [10] was “inactive” in each case. For the same compound, the outcome in [1], in test [2] and in [3] was inactive.

Take `Cc1ccc(=O)n(-c2ccccc2)c1`: the outcome in test [1], in test [2] and in [3] was inactive.

With `CCn1nc(C(=O)O)c(=O)c2cc3c(cc21)OCO3`, the Potency entry in test [4] and in test [10] was “inactive” in each case. Also, the compound was called inactive in [1] and in [2].

Take `OCCN1CCN(CC/C=C2/c3ccccc3Sc3ccc(C(F)(F)F)cc32)CC1`: the Potency entry in test [4] and in test [10] was “inactive” in each case. The compound was classed as inactive in test [1] and in [3].

With `O=C(O)CN(CCOCCOCCN(CC(=O)O)CC(=O)O)CC(=O)O`, the result in [1], in test [2] and in [3] was inactive. In addition, in [10], the Potency entry is “inactive”.

As to `CN/C(=C\[N+](=O)[O-])NCCSCc1ccc(CN(C)C)o1`, the Potency result in test [4] and in [10] was “inactive” throughout. In addition, the call in test [1] and in test [2] was inactive.

With `CN(C)CCN(Cc1cccs1)c1ccccn1`, the call in [1], in [2] and in test [3] was inactive.

Turning to `NS(=O)(=O)c1cc2c(cc1Cl)NC(C1CC3C=CC1C3)NS2(=O)=O` (stereo unspecified), the result in test [1], in test [2] and in [3] was inactive.

With `CN(C)CCCN1c2ccccc2Sc2ccc(C(F)(F)F)cc21`, the Potency entry in test [4] and in [10] was “inactive” in each case. The call in test [2] and in test [3] was inactive.

Take `COCCOC(=O)C1=C(C)NC(C)=C(C(=O)OC(C)C)C1c1cccc([N+](=O)[O-])c1` (stereo unspecified): the call in test [1], in test [2] and in test [3] was inactive.

In the case of `Cc1nc2c([nH]1)c(=O)n(C)c(=O)n2Cc1ccco1`, the Potency entry in [4] was “inactive”. The call in test [1] and in test [3] was inactive.

On to `COC(=O)[C@@H](N)Cc1ccc(O)c(O)c1`, for which the outcome in test [1], in test [2] and in test [3] was inactive.

As to `Cc1cc(C)c(/C=C2\C(=O)Nc3ccccc32)[nH]1`, the Potency result in test [4] and in test [10] was “inactive” throughout. Further, the compound was called inactive in test [1] and in [3].

Turning to `O=C(O)CP(=O)(O)O`, the Potency result in test [4] and in test [10] was “inactive” throughout. For the same compound, the outcome in [1], in [2] and in [3] was inactive.

On to `O=C(O)CN(CCN(CC(=O)O)CC(=O)O)CCN(CC(=O)O)CC(=O)O`, for which the result in [1], in test [2] and in [3] was inactive.

As for `CC(C)NCC(O)c1cc(O)cc(O)c1` (stereo unspecified), in test [4], the Potency was 7.08 µM (active). The call in [1] and in test [3] was inactive.

On to `COc1cc2c(cc1OC)-c1cc(=Nc3c(C)cc(C)cc3C)n(C)c(=O)n1CC2`, for which, in [4], the Potency entry was “inactive”. Moreover, the compound was called inactive in test [1] and in test [3].

On to `CCCOc1ccccc1-c1nc2n[nH]nc2c(=O)[nH]1`, for which the Potency entry in [4] and in test [10] was “inactive” each time. Further, the result in test [1], in [2] and in test [3] was inactive.

Take `CCN(CC)CCNC(=O)c1cc(S(C)(=O)=O)ccc1OC`: the Potency entry in test [4] and in test [10] was “inactive” throughout. Besides, the result in test [1], in [2] and in [3] was inactive.

On to `O=C1CC2(CCCC2)CC(=O)N1CCCCN1CCN(c2ncccn2)CC1`, for which the call in [1], in test [2] and in [3] was inactive.

As to `Cc1scc2c1N(C(=O)CN1CCN(C)CC1)c1ccccc1NC2=O`, the outcome in test [1], in [2] and in test [3] was inactive.

For the compound `CC(=O)[C@]1(O)Cc2c(O)c3c(c(O)c2[C@@H](O[C@H]2C[C@H](N)[C@H](O)[C@H](C)O2)C1)C(=O)c1ccccc1C3=O`, the call in [1], in [2] and in [3] was inactive.

With `CN(C)C(=O)Oc1cccc([N+](C)(C)C)c1`, the compound was called inactive in test [1], in test [2] and in [3].

For the compound `CN(C(=O)CCCOc1ccc2[nH]c(=O)ccc2c1)C1CCCCC1`, the result in [1], in test [2] and in [3] was inactive.

On to `CC(=O)Oc1cc(C(C)C)c(OCCN(C)C)cc1C`, for which the Potency entry in test [4] and in test [10] was “inactive” each time. For the same compound, the outcome in [1], in test [2] and in test [3] was inactive.

Turning to `C[n+]1cc2c3c(ccc2c2ccc4cc5c(cc4c21)OCO5)OCO3`, the result in [1], in [2] and in test [3] was inactive.

On to `CO[C@@]1(NC(=O)CSCC#N)C(=O)N2C(C(=O)O)=C(CSc3nnnn3C)CS[C@@H]21`, for which the compound was classed as inactive in [1], in test [2] and in test [3].

With `CCCCCCCC/C=C\CCCCCCCC(=O)NCc1ccc(O)c(OC)c1`, the compound was classed as inactive in [1], in test [2] and in [3].

For `CC[N+](C)(C)c1cccc(O)c1`, the result in test [1], in [2] and in test [3] was inactive.

With `CC(C)[N+](C)(CCOC(=O)C1c2ccccc2Oc2ccccc21)C(C)C`, the outcome in [1], in test [2] and in [3] was inactive.
